Assay outcomes: PubChem, Broad Institute
These entries were drawn from the full list.
aSyn UTR act – Activators via SNCA 5'UTR binding, MLPCN; hit rate 7.1% among 300,000; activity score, % (tested at 7.5 µM), hits read low; alpha-synuclein 5'UTR reporter, activators screen; in the data active = activity score below about -60%
Large screens that a line does not name were inactive.

CC1CCN(CC(CS(=O)(=O)c2ccc([N+](=O)[O-])cc2)N2CCC(C)CC2)CC1 (stereo unspecified)	aSyn UTR act -65.5
Cc1ccc(/C=N\NC(=O)c2csnn2)cc1	aSyn UTR act -69
c1cnc2ccc(-c3ccc4ncccc4c3)cc2c1	aSyn UTR act -84
COc1ccccc1NC(=O)Nc1ccc(C(=O)N2CCCCC2)cc1	aSyn UTR act -98.6
CC(C)c1ccc(CNc2ccc3c(c2)ncn3C)cc1	aSyn UTR act -206
CN(C)S(=O)(=O)c1cccc(C(=O)Nc2cc(Cl)ccc2O)c1	aSyn UTR act -87
Cc1ccc(N=Nc2cc(C)ccc2O)c(C)c1	aSyn UTR act -214.9
C=CCSc1ncc(C(=O)OCC)c(N)n1	aSyn UTR act -101
Nc1nnc(-c2ccc(Cl)cc2Cl)s1	aSyn UTR act -108
CC1CCCN(C(=O)Cn2nnc(-c3ccccc3F)n2)C1 (stereo unspecified)	aSyn UTR act -102.6
COc1cc(/C=C/c2nc3ccccc3s2)cc(OC)c1O	aSyn UTR act -69
ClC1=C(Cl)C(Cl)=C(Cl)C1=C/C=C/c1ccccc1	none
Cc1cc(C)c(NC(=O)CC(=O)c2ccccc2)c(Cl)c1	aSyn UTR act -92.9
COc1ccc(-c2cc(=O)n(-c3nc4ccccc4[nH]3)[nH]2)cc1	aSyn UTR act -68
CC1CCCCC12NC(=O)N(CC(=O)NC(=O)Nc1ccc3c(c1)OCCO3)C2=O (stereo unspecified)	aSyn UTR act -169
Nc1ccccc1C(=O)N/N=C1\C2CN3CCN(C2)CC1(c1ccccc1)C3	aSyn UTR act -91.9
CCS(=O)(=O)c1ncc(Cl)c(C(=O)Nc2ccc(S(=O)(=O)N(C)c3ccccc3)cc2)n1	none
O=C(Nc1ccc2nc(-c3cccs3)[nH]c2c1)c1ccco1	aSyn UTR act -183
COc1ccc(-c2nc(-c3ccc(C(=O)O)cc3)no2)cc1	aSyn UTR act -90
Cc1ccc(S(=O)(=O)N2CCCC(C(=O)Nc3ccc(NC(=O)c4ccccn4)cc3)C2)cc1 (stereo unspecified)	aSyn UTR act -74
N/C(=N\OC(=O)c1cccc(Cl)c1)c1cccnc1	aSyn UTR act -114.0
COc1ccc2c(c1)CC/C(=C\C=C\c1ccccc1OC)C2=O	aSyn UTR act -134
Cc1cnc(NC(=O)CC(C)c2ccccc2)s1 (stereo unspecified)	aSyn UTR act -196
O=C(CSc1nc2ccccc2[nH]1)c1ccc2c(c1)OCO2	aSyn UTR act -140
Cc1ccsc1/C=N/NC(=O)c1sccc1C	aSyn UTR act -167
CC(/C=C/c1ccccc1F)=N\NC(=O)c1ccccc1	aSyn UTR act -144
CCN(CC)CCN1C(=O)/C(=C\c2ccc(Cl)c([N+](=O)[O-])c2)SC1=Nc1ccc(OC)cc1	none
Nc1ccccc1NC(=O)c1ccccc1N	aSyn UTR act -139
S=C(Nc1ccc2nsnc2c1)N1CCCCCC1	aSyn UTR act -148
CCOC(=O)CNC(=O)c1cc(-c2ccccn2)nc2c(C)c(Cl)ccc12	aSyn UTR act -66
CCOC(=O)Cc1csc(NC(=O)c2cccs2)n1	aSyn UTR act -176
CCOC(=O)c1cc(-c2ccc(/C=C3/C(=O)N(c4ccc(C(=O)O)cc4)N=C3C)o2)ccc1Cl	aSyn UTR act -75.5
C=CCNC(=O)c1ccc2c3n(nc2c1)-c1ccc(Cl)cc1CO3	aSyn UTR act -126.5
CCOc1ccc2nc(/N=C/c3c(C)[nH]n(-c4ccccc4)c3=O)sc2c1	aSyn UTR act -144.3
O=C(Nc1ccccn1)c1csc2c1CCCC2	aSyn UTR act -163
CCN(CC)CCNc1ccnc2cc(Cl)ccc12	aSyn UTR act -62
CC(=O)N1CCN(c2nc3ccc(Br)cc3s2)CC1	aSyn UTR act -158
COc1cccc(NC(=O)/C=C/c2ccc([N+](=O)[O-])cc2)c1	aSyn UTR act -84
O=C(c1ccccc1)c1ccc2c(c1)OCCCO2	aSyn UTR act -64
N/C(=N\OC(=O)c1ccccc1F)c1ccc([N+](=O)[O-])cc1	aSyn UTR act -151
CC(C)c1ccc(N2C(=O)[C@@H]3Cc4ccccc4CN3C2=O)cc1	aSyn UTR act -118
NC(=O)c1ccccc1NC(=O)c1ccc2c(c1)OCO2	aSyn UTR act -152
Cc1cccc(-c2cc3nc(C)cc(C)n3n2)c1	aSyn UTR act -235
CC(C)c1ccc(C2C3=C(COC3=O)Nc3cc4c(cc32)OCO4)cc1 (stereo unspecified)	none
Cc1nc(N2CCN(C(=O)c3ccco3)CC2)nc2c1C(=O)CCC2	aSyn UTR act -121
O=C(NCCc1ccc(Cl)cc1)c1ccc(Br)s1	aSyn UTR act -180
Cc1ccc(NC(=O)NCC(c2ccccc2)N(C)C)cc1 (stereo unspecified)	aSyn UTR act -107
O=C(NCCc1ccccc1)c1ccc(Br)o1	aSyn UTR act -93
COc1ccc(NC(=S)Nc2ccc3nsnc3c2)cc1	aSyn UTR act -207
COc1ccc(N(C(=O)c2ccco2)S(=O)(=O)c2cc(OC)ccc2OC)cc1	aSyn UTR act -112.9
O=C(Nc1nccs1)c1ccc(Br)s1	aSyn UTR act -153.2
Cc1ccc(OC(=O)NC2CCS(=O)(=O)C2)cc1C (stereo unspecified)	aSyn UTR act -122
COc1ccc(N=Nc2nc3ccc(Br)cc3n2C)cc1	aSyn UTR act -112.9
CN(C)CCCNc1oc(/C=C/c2ccccc2)nc1C#N	aSyn UTR act -88
CCOC(=O)c1ccccc1NC1c2ccccc2C(=O)N1c1ccc(C)cn1 (stereo unspecified)	aSyn UTR act -85
O=C(Nc1ccc(NC(=O)C23CC4CC(CC(C4)C2)C3)cn1)c1ccco1	aSyn UTR act -144
O=C(Nc1ccc(C2CC2(Cl)Cl)cc1)c1ccccc1Br (stereo unspecified)	aSyn UTR act -73
Clc1ccc(-c2cn3nc4c(nc3n2)CCCC4)cc1	none
COc1ccc(/C=C/C(=O)NC(=S)NNC(=O)c2cnccn2)cc1	none
O=C(NC(=S)Nc1ccc(Cl)cn1)C12CC3CC(CC(C3)C1)C2	aSyn UTR act -162
O=C(N/N=C\c1cccc(Cl)c1)c1n[nH]c2c1CCCC2	aSyn UTR act -152
Cc1cccnc1NC(=O)c1ccc2c(c1)OCCO2	aSyn UTR act -172.3
CC(C)(C)c1ccc(C(=O)NCc2ccc(Cl)cc2)cc1	aSyn UTR act -75
COc1ccc(-c2nc(CS(=O)CC(=O)NCCC3=CCCCC3)c(C)o2)cc1 (stereo unspecified)	aSyn UTR act -86
O=S(=O)(/C(=C/c1ccc(C(F)(F)F)cc1)c1nc2ccccc2[nH]1)c1ccccc1	aSyn UTR act -61.9
CCOc1ccc(C2C=C(c3ccccc3)Nc3nnnn32)cc1 (stereo unspecified)	aSyn UTR act -151.6
CCCCC(=O)Nc1nc2c(s1)COc1ccccc1-2	aSyn UTR act -107
Cc1cccc(NC(=O)c2ccc(Cl)c(S(=O)(=O)N3CCCC3)c2)n1	aSyn UTR act -68
CC1CCN(C(=O)CCc2nnc(-c3ccccc3)o2)CC1	aSyn UTR act -106.3
Cc1c(C(=O)NCc2ccccn2)oc2ccccc12	aSyn UTR act -138
CC1=NN(C(N)=S)C(=O)C1N=Nc1cccc(Cl)c1 (stereo unspecified)	aSyn UTR act -86.0
COc1ccc(-c2nnc3c4ccccc4c(C)nn23)cc1	aSyn UTR act -206
Cc1ccccc1OCc1nc(-c2cccnc2)no1	aSyn UTR act -70.6
CN1C(=O)S/C(=C\c2ccc(-n3cncn3)cc2)C1=O	aSyn UTR act -93.2
COc1cc(C)c(C(C)C)cc1S(=O)(=O)n1cnc(C)c1	none
